Molecules are shown by their SMILES. Results filed as inconclusive are left out. A number with no mark means an inactive call. The call rests on the fitted dose curve; in most records, active means well fitted cell-killing curve with a large enough effect in the repeat runs; inconclusive means weak or mixed curves, or effect the other way; inactive means no such curve, though single readings can be large or run the other way.
On the % scale 0 is the no-effect control and ±100 the full control effect.

The assay in a line: qHTS assay to identify small molecule antagonists of the peroxisome proliferator-activated receptor gamma (PPARg) signaling pathway - cell viability counter screen (AID 743194). Further: nearly all actives have a fitted effect of over 55% in size. To be noted: PPARg-bla HEK293H viability, CellTiter-Glo luminescence, 17 h, co-treated with 50 nM rosiglitazone; series mostly up to 62.6 µM; activity change, negative = cytotoxicity: at the top concentration. The source says: U.S. Tox21 Program National Center for Advancing Translational Sciences [NCATS] NIH Chemical Genomics Center [NCGC] U.S. Environmental Protection Agency [EPA] National Institutes of Environmental Health Sciences [NIEHS] National Toxicology Program [NTP] U.S. Food and Drug Administration [FDA] Tox21 Assay Overview: The peroxisome proliferator-activated receptors (PPARs) are lipid-activated transcription factors of the nuclear receptor superfamily with three distinct subtypes namely PPAR alpha, PPAR delta (also called PPAR beta) and PPAR gamma (PPARg). All these subtypes heterodimerize with Retinoid X receptor (RXR) and these heterodimers regulate transcription of various genes. PPAR-gamma receptor (glitazone receptor) is involved in the regulation of glucose and lipid metabolism. To identify the compounds that activate PPAR-gamma signaling, GeneBLAzer PPAR gamma UAS-bla HEK293H cell line (Invitrogen, Carlsbad, CA, USA) containing a beta-lactamase reporter gene under the control of an Upstream Activator Sequence (UAS) was used to screen the Tox21 compound library. The cytotoxicity of the Tox21 compound library against the PPARg-bla cell line was tested in parallel by measuring the cell viability using CellTiter-Glo assay in the same wells.
Tox21 Assay Protocol Summary: PPARg-bla cells were dispensed at 3000 cells/5uL/well in 1536-well black wall/clear bottom plates using a Multidrop Combi (Thermo Fisher Scientific, Waltham, MA) dispenser. After the assay plates were incubated at 37 C and 5% CO2 for 5 h, 23 nL of compounds dissolved in DMSO, positive controls or DMSO only was transferred to the assay plate by a Pintool station (Kalypsys, San Diego, CA), followed by addition of 1ul Rosiglitazone (50 nM, final concentration in the wells). The assay plates were incubated at 37 C for 17 h, and then 1 uL of LiveBLAzerTM B/G FRET substrate was added using a Bioraptr Flying Reagent Dispenser (FRD) workstation (Beckman Coulter, Indianapolis, IN, USA). The assay plates were incubated at room temperature for 1 h and fluorescence intensity was measured by an Envision plate reader (PerkinElmer, Shelton, CT). For cell viability readout that measures cytotoxicity, 4 ul/well of CellTiter-Glo reagent was added into the assay plates using a Flying Reagent Dispenser. After 30 min incubation at room temperature, the luminescence intensity in the plates was measured using a ViewLux plate reader (PerkinElmer).
(In general: In qHTS, concentration-response curves come from the screen itself.)
As for `C[C@H]1[C@@H](c2ccccc2)NC(=O)N1C`, the “activity change, negative = cytotoxicity” value was 5.32% [at 81.1 µM]. The same measure for `CCC(=O)Oc1ccc2c(c1)CC[C@@H]1[C@@H]2CC[C@@]2(C)[C@H]1C[C@@H](OC(=O)CC)[C@@H]2OC(=O)CC`: 4.26%. The same measure for `CC(O)CC(C)O` (stereo not given): 2.08%. `N#CCC(=O)NN`: the “activity change, negative = cytotoxicity” value is 11.9%. The same measure for `CC(C)CCOC(=O)c1ccccc1`: 22.4%; for `CN(C)CCCO[C@@H]1[C@H]2OC(C)(C)O[C@H]2O[C@@H]1C(O)CO` (stereo not given in full): 21.5%.

For the molecule `C/C(=C1\CCOC(=O)S1)N(C=O)Cc1cnc(C)nc1N`, the “activity change, negative = cytotoxicity” value is -7.6%.

Consider `CC(C)OC(=O)CCC(=O)OC(C)C`, for which the “activity change, negative = cytotoxicity” value is 2.16%. The same measure for `COC(=O)c1cccc(Cl)c1`: -2.84%. The same measure for `O=C(NCN1CCOCC1)c1cnccn1`: 2.81%. The same measure for `O=C(CN1CCNCC1)NC1CCCCC1`: 0.795%; for `CC1=C(C(=O)O)N2C(=O)[C@@H](NC(=O)[C@H](N)c3ccccc3)[C@H]2SC1`: 14.6%. Consider `CC1(C)Cc2cccc(N)c2O1`, for which the “activity change, negative = cytotoxicity” value is 0.22%. The same measure for `O=[N+]([O-])c1c(Cl)cc(Cl)cc1Cl`: -13.3%; for `CC(=O)C1C(=O)C=C(C)OC1=O` (stereo not given): 12.7%; for `COC(=O)CCCCC(=O)O`: 6.38%. On to `CC(C)CO`, for which the “activity change, negative = cytotoxicity” value is 12.7% [at 81.1 µM]. The same measure for `CC(Oc1cc(Cl)ccc1Cl)C(=O)O` (stereo not given): -3.81%.

Take `OCC(O)CN1CCN(c2ccccc2)CC1` (stereo not given): the “activity change, negative = cytotoxicity” value was 0.985%.

Regarding `O=C[O][Al]([O]C=O)[O]C=O`, the “activity change, negative = cytotoxicity” value was 4.71%. The same measure for `Cn1c(=O)c2c(ncn2CCO)n(C)c1=O`: 16.6%; for `Cc1ccccc1C(N)=O`: -1.02%; for `CC(C)OC(=O)OCOP(=O)(CO[C@H](C)Cn1cnc2c(N)ncnc21)OCOC(=O)OC(C)C`: 12.5%. The same measure for `O=C1CCC(=O)N1Cl`: -15.3%; for `CC1CCc2c(N3CCC(O)CC3)c(F)cc3c(=O)c(C(=O)O)cn1c23` (stereo not given): 19.5%.

As for `COCCc1ccccn1`, the “activity change, negative = cytotoxicity” value was -8.3%.

As to `CCC/C=C(\C=O)CC`, the “activity change, negative = cytotoxicity” value is -7.42%. Take `COP(=O)(O)OP(=O)(O)OC`: the “activity change, negative = cytotoxicity” value was 3.04%. The same measure for `CCCSSCCC`: 1.6%. The same measure for `CC(N)CCCC(C)(C)O` (stereo not given): 5.29%. The same measure for `COc1cc(/C=C/C(N)=O)cc(OC)c1OC`: 24.1%; for `CC1(C)Oc2ccc(C#N)cc2[C@@H](N2CCCC2=O)[C@@H]1O`: 15.8%.

On to `CC(=O)c1cc(C)oc1C`, for which the “activity change, negative = cytotoxicity” value is -0.103% [at 81.1 µM].

On to `C=CCCCCCCCCC(=O)OCCCC`, for which the “activity change, negative = cytotoxicity” value is 3.85%.

As to `N#Cc1cscn1`, the “activity change, negative = cytotoxicity” value was 18.5%. The same measure for `CC(=O)C(C)O` (stereo not given): 11.3%. The same measure for `C#CCN[C@@H]1CCc2ccccc21`: 5.43%; for `CN(C)CCCCl`: -19.9% [at 81.1 µM].

On to `O=Cc1ccccc1Cl`, for which the “activity change, negative = cytotoxicity” value was -8.18%. The same measure for `CC(C)=CCC/C(C)=C/COC=O`: 9.74%.

(Values after PubChem BioAssay (Tox21).)
